The results in this text go back to PubChem BioAssay.

Experiment [1] can be described thus: viability loss in pontine glioma line – cell-based, SU-DIPG-XVII, MIPE5.0, CellTiter-Glo, qHTS, dose response (AID 1347060; cut-off not given, nearly all actives have AC50 up to about 26 µM;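 on AC50: cells exposed to compound for 48 hours before viability readout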). The note with it: CellTiter-Glo ATP luminescence.
Experiment [2] in a line: viability loss in pontine glioma line – cell-based, SU-DIPG-XIII, MIPE4.0, CellTiter-Glo, qHTS, dose response (AID 1347061; cut-off not given, nearly all actives have AC50 up to about 37 µM;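 further: cells exposed to compound for 48 hours before readout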). The note with it: CellTiter-Glo ATP luminescence.
The nature of experiment [3]: viability loss in pontine glioma line – cell-based, SU-DIPG-XIII, MIPE5.0, CellTiter-Glo, qHTS, dose response (AID 1347064; cut-off not given, nearly all actives have AC50 up to about 23 µM;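 on AC50: cells exposed to compound for 48 hours before the viability read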). The settings on record: CellTiter-Glo ATP luminescence. In general terms: In ATP-based viability assays light output follows the ATP content of the culture.
Experiment [4] is described as follows: viability loss in pontine glioma line – cell-based, SU-DIPG-XXV, MIPE5.0, CellTiter-Glo, qHTS, dose response (AID 1347065; cut-off not given, nearly all actives have AC50 up to about 26 µM;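 further: cells exposed to compound for 48 hours before ATP readout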). The note with it: CellTiter-Glo ATP luminescence.
Experiment [5] is described as follows: growth inhibition of DIPG cells – cell-based, MIPE4.0 library, CellTiter-Glo luminescence, qHTS (AID 1347066; cut-off not given, nearly all actives have AC50 up to about 30 µM;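 further: cells exposed to compound for 48 hours before readout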). The settings on record: SU-DIPG-VI viability, CellTiter-Glo ATP luminescence.
The nature of experiment [6]: JHH-DIPG-1 glioma cell viability, MIPE5.0 library, CellTiter-Glo luminescence, qHTS (AID 1347067; cut-off not given, nearly all actives have AC50 up to about 26 µM;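 further: cells exposed to compound for 48 hours before readout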). The settings on record: JHH-DIPG-1 glioma viability, CellTiter-Glo ATP luminescence.
Experiment [7] is described as follows: growth inhibition of DIPG cells – cell-based, MIPE5.0 library, qHTS (AID 1347068; cut-off not given, nearly all actives have IC50 up to about 30 µM). The settings on record: SU-DIPG-XXV viability.
A short description of experiment [8]: viability loss with induced miR-34 in A549 – imaging, A549 dox-inducible miR-34, nuclei and caspase counts, primary screen (AID 1347080;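 active means compounds whose cell count with miR-34 switched on is under 0.7 times the count with it off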). The note with it: A549 miR-34 inducible, Hoechst nuclei count, 48 h.
A short description of experiment [9]: MELAS cybrid and Rieske KO viability enhancers – cell-based, MELAS cybrids, Rieske KO mouse fibroblasts, CellTiter-Glo, primary screen (AID 1508586;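 active means mean z-score across replicates of 1.96 or higher in either the MELAS or the Rieske mutant cell line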;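 further: z relative to plate mean and SD of compound and empty wells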). The note with it: low glucose.
Experiment [10] is described as follows: viability loss in pontine glioma line – cell-based, SU-DIPG-IV, MIPE4.0, CellTiter-Glo, qHTS, dose response (AID 1347063; cut-off not given, nearly all actives have AC50 up to about 30 µM;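 further: compound exposure lasted 48 hours before the viability readout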). The settings on record: CellTiter-Glo ATP luminescence.
Experiment [11] is described as follows: viability loss in pontine glioma line – cell-based, JHH-DIPG-1, MIPE4.0, CellTiter-Glo, qHTS, dose response (AID 1347062; cut-off not given, nearly all actives have AC50 up to about 27 µM). The settings on record: JHH-DIPG-1 viability, CellTiter-Glo ATP luminescence.
A short description of experiment [12]: drug combination growth inhibition, ovarian cancer – cell-based, oncology-focused library, rucaparib conditional, profiling panel (AID 1508598). The settings on record: patient-derived ovarian cancer cells, CellTiter-Glo viability, 144 h, stronger effect = lower value.
Setting [13] is: stronger effect = lower value, cell number ratio, induced over uninduced.
Setting [14] is: measured here: relative caspase fold change +Dox/-Dox.
The mark [15] stands for this setting: measured here: total cells with miR-34 induction, stronger effect = lower value.
Setting [16] is: measured here: total cells without miR-34 induction.
Where [17] appears, read: MELAS cybrid survival, CellTiter-Glo 48 h, stronger effect = higher value.
The mark [18] stands for this setting: Rieske KO mouse fibroblast survival, CellTiter-Glo 72 h.

Results filed as inconclusive are left out. The source made the active and inactive calls.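 How the source made its calls, unless noted: active means normalized viability below 100% at a tested concentration; inactive means the rest.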

In the case of `N#CC1(c2ccc(NC(=O)c3cccnc3NCc3ccncc3)cc2)CCCC1`, the compound was classed as inactive in experiment [1], in experiment [2], in [3], in experiment [4], in [5] and in [6]. Also, the outcome in experiment [7] was inactive. In addition, the values for the fold change in experiment [8] (setting [13]) and in [8] (setting [14]) were 0.862 (inactive) and 1.08, respectively. Besides, the cell count in experiment [8] (setting [15]) is 6630; in [8] (setting [16]) it was 7700. Besides, the z-score was -0.704 (inactive) in experiment [9] (setting [17]) and 0.694 in experiment [9] (setting [18]).

Usually AC50 stands for the midpoint of the concentration-response curve, whichever way the signal moves. Turning to `Clc1ccc(C2(c3ccc(-c4cn[nH]c4)cc3)CCNCC2)cc1`, the AC50 was 18.6 µM (active) in experiment [1], 14.8 µM (active) in [3] and 10.5 µM (active) in experiment [4]. For the same compound, the call in [2] and in experiment [5] was inactive. In addition, the fold change was 0.914 (inactive) in [8] (setting [13]) and 1.06 in experiment [8] (setting [14]). Moreover, the figures for the cell count in experiment [8] (setting [15]) and in experiment [8] (setting [16]) were 2520 and 2760, respectively. For the same compound, the values for the z-score in [9] (setting [17]) and in experiment [9] (setting [18]) were 5.75 (active) and -3.02, respectively.

Regarding `COc1ccc(-c2oc3c(CC=C(C)C)c(OC4O[C@H](CO)[C@@H](O)[C@H](O)[C@H]4O)cc(O)c3c(=O)c2OC2O[C@@H](C)[C@H](O)[C@@H](O)[C@H]2O)cc1` (stereo partly specified), the result in experiment [1], in [2], in experiment [4], in [6] and in [7] was inactive. Besides, the AC50 in experiment [10] and in [5] was 14.8 µM (active) throughout.

As to `Clc1ccc(COC(Cn2ccnc2)c2ccc(Cl)cc2Cl)cc1` (stereo unspecified), the AC50 is 18.6 µM (active) in [1], 16.6 µM (active) in experiment [4] and 13.2 µM (active) in [6]. Further, the compound was called inactive in experiment [2].

As to `CC(/C=C1\SC(=S)N(CC(=O)O)C1=O)=C\c1ccccc1`, the call in [1], in experiment [11], in experiment [10], in [3], in experiment [4] and in [5] was inactive. For the same compound, in [6], the call was inactive.

For orientation: viability means a read-out of living cells in per cent, often relative to untreated cells. As to `Cc1c(NC(=O)OC[C@@H]2COCCN2)cn2ncnc(Nc3ccc4c(cnn4Cc4cccc(F)c4)c3)c12`, the AC50 in experiment [1] is 23.5 µM (active). For the same compound, the outcome in [2] was inactive. Also, the viability in experiment [12] (at 0.000305 µM, OCI-C5x cells, with rucaparib 10 µM, 100% = cells with rucaparib alone) is 137% (inactive); in [12] (at 0.000305 µM, OCI-C5x cells, without rucaparib) it was 137% (inactive); in experiment [12] (at 0.000305 µM, OCI-P5x cells, with rucaparib 20 µM, 100% = cells with rucaparib alone) it was 115% (inactive); in [12] (at 0.000305 µM, OCI-P5x cells, without rucaparib), 112% (inactive); in experiment [12] (at 0.00122 µM, OCI-C5x cells, with rucaparib 10 µM, 100% = cells with rucaparib alone), 131% (inactive); in [12] (at 0.00122 µM, OCI-C5x cells, without rucaparib) it was 144% (inactive). The viability was 114% (inactive) in [12] (at 0.00122 µM, OCI-P5x cells, with rucaparib 20 µM, 100% = cells with rucaparib alone); 111% (inactive) in [12] (at 0.00122 µM, OCI-P5x cells, without rucaparib); 117% (inactive) in experiment [12] (at 0.00488 µM, OCI-C5x cells, with rucaparib 10 µM, 100% = cells with rucaparib alone); 132% (inactive) in experiment [12] (at 0.00488 µM, OCI-C5x cells, without rucaparib); 109% (inactive) in experiment [12] (at 0.00488 µM, OCI-P5x cells, with rucaparib 20 µM, 100% = cells with rucaparib alone); 96.9% (active) in experiment [12] (at 0.00488 µM, OCI-P5x cells, without rucaparib). The viability is 119% (inactive) in experiment [12] (at 0.0195 µM, OCI-C5x cells, with rucaparib 10 µM, 100% = cells with rucaparib alone); 133% (inactive) in experiment [12] (at 0.0195 µM, OCI-C5x cells, without rucaparib); 109% (inactive) in experiment [12] (at 0.0195 µM, OCI-P5x cells, with rucaparib 20 µM, 100% = cells with rucaparib alone); 98.1% (active) in experiment [12] (at 0.0195 µM, OCI-P5x cells, without rucaparib); 116% (inactive) in experiment [12] (at 0.0781 µM, OCI-C5x cells, with rucaparib 10 µM, 100% = cells with rucaparib alone); 139% (inactive) in experiment [12] (at 0.0781 µM, OCI-C5x cells, without rucaparib). Moreover, the viability in experiment [12] (at 0.0781 µM, OCI-P5x cells, with rucaparib 20 µM, 100% = cells with rucaparib alone) is 111% (inactive); in [12] (at 0.0781 µM, OCI-P5x cells, without rucaparib), 98% (active); in experiment [12] (at 0.313 µM, OCI-C5x cells, with rucaparib 10 µM, 100% = cells with rucaparib alone), 121% (inactive); in experiment [12] (at 0.313 µM, OCI-C5x cells, without rucaparib) it was 133% (inactive); in [12] (at 0.313 µM, OCI-P5x cells, with rucaparib 20 µM, 100% = cells with rucaparib alone), 103% (inactive); in experiment [12] (at 0.313 µM, OCI-P5x cells, without rucaparib), 96.4% (active). Also, the viability in experiment [12] (at 1.25 µM, OCI-C5x cells, with rucaparib 10 µM, 100% = cells with rucaparib alone) was 121% (inactive); in [12] (at 1.25 µM, OCI-C5x cells, without rucaparib) it was 140% (inactive); in experiment [12] (at 1.25 µM, OCI-P5x cells, with rucaparib 20 µM, 100% = cells with rucaparib alone) it was 96.9% (active); in experiment [12] (at 1.25 µM, OCI-P5x cells, without rucaparib), 92.8% (active); in experiment [12] (at 5 µM, OCI-C5x cells, with rucaparib 10 µM, 100% = cells with rucaparib alone) it was 89.2% (active); in experiment [12] (at 5 µM, OCI-C5x cells, without rucaparib), 144% (inactive). Moreover, the viability in [12] (at 5 µM, OCI-P5x cells, with rucaparib 20 µM, 100% = cells with rucaparib alone) is 92.1% (active); in [12] (at 5 µM, OCI-P5x cells, without rucaparib) it was 96.9% (active).
